This is part of a sample that, as a whole, favours compounds with a hit. Of some 79,000 tested, about 15% had one in any assay. Rule as the data show it: active = growth inhibition above about 70%; inactive = the rest.
What was measured:
[1] = NCI Yeast Anticancer Drug Screen. Data for the rad50 strain (AID 155);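 also: 0% = growth of vehicle-only cultures of the same strain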; conditions: S. cerevisiae rad50 strain growth inhibition; at 50.0 µM; hits give high values
How it was run: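 Compounds were tested on a yeast strain with an engineered DNA damage repair alteration; the reported value is growth inhibition normalised to vehicle treatment.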

[2] = NCI Yeast Anticancer Drug Screen. Data for the mec2-1 strain (AID 157); conditions: S. cerevisiae mec2-1 strain, at 50.0 µM, hits give high values
How it was run: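 Each compound was tested on mec2-1 yeast, a strain altered in DNA damage repair or cell cycle control. Growth inhibition is reported relative to vehicle.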

[3] = NCI Yeast Anticancer Drug Screen. Data for the sgs1 mgt1 strain (AID 161);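 also: 0% = growth of cultures given vehicle only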; conditions: S. cerevisiae sgs1 mgt1 strain, at 50.0 µM, hits give high values
How it was run: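 Read-out: growth inhibition vs vehicle controls. Cells: mutant yeast strain deficient in DNA damage repair.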

[4] = NCI Yeast Anticancer Drug Screen. Data for the cln2 rad14 strain (AID 165);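 also: 0% = growth equal to vehicle treated cultures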; conditions: S. cerevisiae cln2 rad14 strain, at 50.0 µM, hits give high values
How it was run: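 Test compounds were added to cln2 rad14 yeast cultures; inhibition of growth was then determined by comparison with vehicle treatment.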

[5] = NCI Yeast Anticancer Drug Screen. Data for the bub3 strain (AID 167); conditions: S. cerevisiae bub3 mutant strain, at 50.0 µM, hits give high values
How it was run: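 Growth of a checkpoint-deficient yeast mutant is measured after compound exposure. Values represent inhibition relative to vehicle.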

[6] = NCI Yeast Anticancer Drug Screen. Data for the mlh1 rad18 strain (AID 175); conditions: S. cerevisiae mlh1 rad18 strain growth inhibition; at 50.0 µM; hits give high values
How it was run: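 Inhibition values reflect reduced growth of mutant yeast versus vehicle-treated controls following compound exposure; the mutations affect DNA damage repair.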

Measured: growth inhibition

CCCCC(=O)N/N=C/c1ccccc1OCC
inactive: [1] -7% | [2] 0.05% | [3] 0.6% | [4] -3.3% | [5] -9.9% | [6] -7.6%

CC1(C)CC(=O)C(C(CCC2CCCCC2=O)C2C(=O)CC(C)(C)CC2=O)C(=O)C1 (stereo not given)
inactive: [1] 38.5% | [2] 7.95% | [3] 10% | [4] 1.95% | [5] 9.35% | [6] 19.6%

CCCCC(C)(CCN)CCCC
inactive: [1] 5.05% | [2] 1.4% | [3] -5.05% | [4] 7.4% | [5] -3% | [6] 0.1%

Cc1ccc(CSC(=S)NNc2ccccc2)cc1C
inactive: [1] -28.6% | [2] -44.3% | [3] -2.15% | [4] -13.6% | [5] -32.6% | [6] -35.8%

CCCCCCOC(=O)C(C)(O)C(Cl)c1ccccc1 (stereo not given)
inactive: [1] 3.95% | [2] -0.45% | [3] -5.4% | [4] 3.9% | [5] 9.3% | [6] -10.2%

CC(N)CCN (stereo not given)
inactive: [1] 3.7% | [2] 11.2% | [3] -5.55% | [4] 10.8% | [5] 12.1% | [6] 1.55%

CCN(CC)CCC1CC/C(=C\c2ccc(OC)cc2)C1=O (stereo not given)
inactive: [1] 18.3% | [2] -4.35% | [3] 27.9% | [4] 21.1% | [5] -2.45% | [6] 21.9%

O=C1/C(=C/c2ccc([N+](=O)[O-])cc2)CCCc2ccccc21
inactive: [1] 11.1% | [2] 6.8% | [3] 22.9% | [4] -22.3% | [5] -0.95% | [6] 21.9%

CCC(c1ccc(N(CC)CC)cc1[N+](=O)[O-])c1ccc(N(CC)CC)cc1[N+](=O)[O-]
inactive: [1] 29% | [2] 26.4% | [3] 44.5% | [4] 36.5% | [5] 28.9% | [6] 20.1%

NC(=S)N/N=C\c1nccc2ccc(N)cc12
inactive: [1] 36% | [2] -0.8% | [3] 3.1% | [4] -46.8% | [5] -5.8% | [6] 4.9%

Cc1c2ccnc(C#N)c2c(C)c2c1[nH]c1ccccc12
inactive: [1] -19.8% | [2] 3% | [3] -16.9% | [4] -13.3% | [5] 12.8% | [6] 7.5%

Nc1ncc(Cl)c(NCC2(CO)CC(CCc3ccccc3)C2)n1 (stereo not given)
inactive: [1] -4.7% | [2] -19.1% | [3] -11.6% | [4] -1.15% | [5] -37% | [6] 2.35%

CCCCCCCOC(=O)COc1ccc(Cl)cc1Cl
inactive: [1] 11.1% | [2] 9.05% | [3] 10.8% | [4] 1.25% | [5] 9.8% | [6] 4.9%

CCCCCCCC(=O)N(CC)CC
inactive: [1] 13.5% | [2] -4.05% | [3] 25.4% | [4] -17.1% | [5] 1.6% | [6] 8.75%

CCN(CC)C(=O)CC1(O)CCCCC1
inactive: [1] -9.7% | [2] -11.2% | [3] -3.15% | [4] -9.65% | [5] 2.3% | [6] 4.2%

COc1cc(C2=N/C(=C\c3ccc(Cl)c(Cl)c3)C(=O)O2)cc(OC)c1OC
inactive: [1] -26.2% | [2] -14.8% | [3] 24.6% | [4] -28.7% | [5] -4.4% | [6] 3.95%

CC1(C)OCC(C2OC3OC(C)(C)OC3C2c2ccccc2)O1 (stereo not given)
inactive: [1] -3.55% | [2] -9% | [3] -31.1% | [4] 1.4% | [5] -2.8% | [6] 2.2%

O=C(O)C1CCC(=O)N1Cc1ccccc1 (stereo not given)
inactive: [1] 1.35% | [2] -5.5% | [3] -7.75% | [4] -18% | [5] -7.05% | [6] -8.35%

O=C(O)c1cccnc1Cl
inactive: [1] 10.2% | [2] -3.5% | [3] -9.9% | [4] 14.4% | [5] 4.15% | [6] -4.45%

COc1ccc(C(O)C(NCc2ccccc2)c2ccccc2)cc1 (stereo not given)
inactive: [1] 7.75% | [2] -7.3% | [3] 13.2% | [4] 11.8% | [5] 2.55% | [6] 23.9%
